Compounds with a hit are over-represented: about 3.5% of the library has one in this group of screens.
Pf apPOL block: Pf-apPOL DNA polymerase inhibition. Recombinant Pf-apPOL, molecular beacon fluorescence, 1.5 h. inhibition, % at 10 µM. actives 0.25% (n = 210,000)
mHTT-CaM PPI inh: disrupts binding of mutant huntingtin to calmodulin | P42858 | AlphaScreen His-mHTT/GST-CaM binding, luminescence | inhibition, % at 15 µM | actives 3.6% (n = 190,000) | AID 1671202;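 note: 0% = both proteins with DMSO and 100% = one protein alone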
Target sequence (P42858 whole entry, looked up, stated change not applied): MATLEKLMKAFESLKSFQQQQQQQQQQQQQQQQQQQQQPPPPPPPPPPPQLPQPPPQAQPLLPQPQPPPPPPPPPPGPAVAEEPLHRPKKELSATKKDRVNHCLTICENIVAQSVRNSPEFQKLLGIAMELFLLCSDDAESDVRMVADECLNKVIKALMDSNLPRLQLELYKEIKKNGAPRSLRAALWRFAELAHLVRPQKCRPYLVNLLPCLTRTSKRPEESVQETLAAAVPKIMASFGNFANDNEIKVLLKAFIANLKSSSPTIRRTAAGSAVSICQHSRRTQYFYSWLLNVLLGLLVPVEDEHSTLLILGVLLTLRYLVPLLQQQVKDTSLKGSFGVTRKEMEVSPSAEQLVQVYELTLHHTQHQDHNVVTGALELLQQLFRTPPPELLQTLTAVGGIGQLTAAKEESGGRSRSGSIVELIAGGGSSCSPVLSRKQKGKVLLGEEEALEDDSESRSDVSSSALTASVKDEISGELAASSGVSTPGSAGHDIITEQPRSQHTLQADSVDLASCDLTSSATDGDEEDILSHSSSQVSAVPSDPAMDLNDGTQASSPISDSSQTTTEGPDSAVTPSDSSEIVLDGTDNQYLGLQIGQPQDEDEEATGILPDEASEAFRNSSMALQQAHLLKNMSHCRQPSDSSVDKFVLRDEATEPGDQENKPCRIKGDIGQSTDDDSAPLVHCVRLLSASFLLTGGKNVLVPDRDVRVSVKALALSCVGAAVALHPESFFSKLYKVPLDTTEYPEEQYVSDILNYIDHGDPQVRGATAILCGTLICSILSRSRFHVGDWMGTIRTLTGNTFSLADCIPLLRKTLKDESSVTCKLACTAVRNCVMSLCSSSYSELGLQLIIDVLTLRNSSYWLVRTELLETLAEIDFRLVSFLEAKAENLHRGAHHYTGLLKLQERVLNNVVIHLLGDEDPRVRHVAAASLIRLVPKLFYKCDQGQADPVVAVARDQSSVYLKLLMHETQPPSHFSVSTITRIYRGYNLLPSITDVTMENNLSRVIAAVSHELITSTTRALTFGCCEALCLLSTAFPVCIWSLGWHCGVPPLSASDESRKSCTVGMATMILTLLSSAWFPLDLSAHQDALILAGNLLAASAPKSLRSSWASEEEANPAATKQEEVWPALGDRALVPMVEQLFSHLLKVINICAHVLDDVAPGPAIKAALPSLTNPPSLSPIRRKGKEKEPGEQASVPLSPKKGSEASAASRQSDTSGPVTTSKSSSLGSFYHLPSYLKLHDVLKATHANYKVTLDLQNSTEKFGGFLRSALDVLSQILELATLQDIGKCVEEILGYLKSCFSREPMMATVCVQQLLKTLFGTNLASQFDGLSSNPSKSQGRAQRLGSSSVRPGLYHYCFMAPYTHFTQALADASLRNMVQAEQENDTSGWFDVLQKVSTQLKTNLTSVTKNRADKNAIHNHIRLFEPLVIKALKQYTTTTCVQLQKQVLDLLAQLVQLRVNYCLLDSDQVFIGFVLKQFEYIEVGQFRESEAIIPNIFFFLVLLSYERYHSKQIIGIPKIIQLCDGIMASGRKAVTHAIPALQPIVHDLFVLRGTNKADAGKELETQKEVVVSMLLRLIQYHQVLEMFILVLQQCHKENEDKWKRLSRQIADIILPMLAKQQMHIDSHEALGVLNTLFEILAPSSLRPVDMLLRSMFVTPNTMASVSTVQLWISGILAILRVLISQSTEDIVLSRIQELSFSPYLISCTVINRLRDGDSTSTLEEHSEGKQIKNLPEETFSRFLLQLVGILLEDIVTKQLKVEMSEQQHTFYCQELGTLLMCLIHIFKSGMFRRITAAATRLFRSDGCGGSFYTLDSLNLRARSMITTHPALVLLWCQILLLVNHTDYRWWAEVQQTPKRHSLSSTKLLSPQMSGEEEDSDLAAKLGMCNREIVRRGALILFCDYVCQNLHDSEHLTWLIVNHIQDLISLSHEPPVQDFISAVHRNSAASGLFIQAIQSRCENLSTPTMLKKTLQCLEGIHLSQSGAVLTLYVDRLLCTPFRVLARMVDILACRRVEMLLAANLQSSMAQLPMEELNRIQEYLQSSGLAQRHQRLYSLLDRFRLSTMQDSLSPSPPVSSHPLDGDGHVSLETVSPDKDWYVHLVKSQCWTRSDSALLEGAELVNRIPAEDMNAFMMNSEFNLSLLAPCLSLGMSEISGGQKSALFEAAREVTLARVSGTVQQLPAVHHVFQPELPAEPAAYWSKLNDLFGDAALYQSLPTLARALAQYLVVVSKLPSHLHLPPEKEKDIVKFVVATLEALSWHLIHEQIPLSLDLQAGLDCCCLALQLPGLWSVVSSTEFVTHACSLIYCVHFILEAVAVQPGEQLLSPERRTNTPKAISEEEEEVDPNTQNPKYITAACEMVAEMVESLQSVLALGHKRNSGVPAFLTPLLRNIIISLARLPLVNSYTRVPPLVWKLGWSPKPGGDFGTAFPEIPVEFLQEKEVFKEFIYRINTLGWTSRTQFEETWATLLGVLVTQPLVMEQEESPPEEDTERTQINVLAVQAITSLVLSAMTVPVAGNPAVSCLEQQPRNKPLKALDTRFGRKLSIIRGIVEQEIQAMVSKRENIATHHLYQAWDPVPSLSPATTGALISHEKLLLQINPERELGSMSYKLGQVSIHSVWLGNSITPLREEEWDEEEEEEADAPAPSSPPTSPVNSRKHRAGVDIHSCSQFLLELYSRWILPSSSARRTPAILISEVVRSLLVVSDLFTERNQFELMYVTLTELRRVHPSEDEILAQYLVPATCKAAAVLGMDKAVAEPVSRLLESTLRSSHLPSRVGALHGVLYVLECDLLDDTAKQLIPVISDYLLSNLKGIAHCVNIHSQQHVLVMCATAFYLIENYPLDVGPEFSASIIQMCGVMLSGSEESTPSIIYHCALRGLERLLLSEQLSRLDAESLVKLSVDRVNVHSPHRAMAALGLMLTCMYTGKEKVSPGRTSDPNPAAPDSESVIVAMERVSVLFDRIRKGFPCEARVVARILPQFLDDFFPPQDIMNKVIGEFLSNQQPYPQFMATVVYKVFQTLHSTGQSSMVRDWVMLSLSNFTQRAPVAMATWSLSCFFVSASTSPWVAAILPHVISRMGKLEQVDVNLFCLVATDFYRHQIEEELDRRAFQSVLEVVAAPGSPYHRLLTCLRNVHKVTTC
Numbers without * were called inactive; · = no result given. Cut-off read from the data, not from the text of the source: active = inhibition above about 50%; inactive = the rest.

SMILES | Pf apPOL block | mHTT-CaM PPI inh
COC(CNC(=O)c1cnn2c(C)c(Cc3cc(C)ccc3C)c(C)nc12)OC | -10 | 61*
Cc1cccc(CNC(=O)c2c(C)noc2-c2cccc(C(F)(F)F)c2)c1 | -4 | -7
COc1ccc(C2C(C#N)=C(N)Oc3cc(C)n(Cc4cccs4)c(=O)c32)cc1OC (stereo not drawn) | 2 | -11
CC(C)(C)NC(=O)NC1CCN(c2ccc(F)cc2)C1=O (stereo not drawn) | -2 | -3
COc1ccc(-n2nc3c(c2NC(=O)c2ccc(Br)cc2)CSC3)cc1 | 5 | 30
O=C1Nc2ccccc2C1=Nc1ccc(Cl)c([N+](=O)[O-])c1 | 1 | 7
Cc1cccc2nnc(N3CCCC(C(=O)NCc4ccc(N5CCCCC5)cc4)C3)n12 (stereo not drawn) | -4 | 24
CC1=C(C(=O)Nc2ccccc2)C(c2cccc(Br)c2)n2ncnc2N1 (stereo not drawn) | 0 | 8
CN1CCN(c2ccc(-c3cccc(NC(=O)c4cccs4)c3)nn2)CC1 | 2 | -10
OCC[n+]1c(-c2ccc(Br)cc2)csc1Nc1ccccc1 | -12 | 88*
COc1ccc(-c2nc3cccnc3n2C2CCN(C(=O)CCc3ccccc3)C2)cc1 (stereo not drawn) | -1 | 86*
COc1ccc(NC(=O)c2cccc(N3C(=O)NC4CC3(C)Oc3c(OC)cccc34)c2)cc1 (stereo not drawn) | -5 | 12
Cc1ccccc1C(=O)N1CCN(c2ccc(C(C)C)cc2)C(=O)C1C (stereo not drawn) | -5 | 11
O=C(NCc1ccco1)c1ccc(NC(=O)N2CC3CCCN3c3ccccc32)cc1 (stereo not drawn) | 1 | 15
O=C(c1cccnc1N1CCNC(c2ccccc2)C1)N1CCC(Cc2ccccc2)CC1 (stereo not drawn) | 12 | 73*
O=C(c1ccccc1)N1CCCC(c2ccnc(Nc3ccc(F)cc3)n2)C1 (stereo not drawn) | -7 | 91*
O=C(NCc1ccccc1F)c1cc2n(n1)CCCN(Cc1ccc(Cl)cc1)C2=O | 0 | 6
N#Cc1ccc(-c2ccccc2)[nH]c1=O | -8 | 4
CC(=O)Nc1cccc(NC(=O)c2ccccc2[N+](=O)[O-])c1 | -10 | 0
CC(C)CNC(=O)C1CC(=O)N(CCc2c[nH]c3ccc(Cl)cc23)C1 (stereo not drawn) | -1 | 14
COc1nccnc1N1CCC(NC(=O)c2ccc(C)s2)C1 (stereo not drawn) | 2 | 7
O=[N+]([O-])c1cccc2ccc(Nc3ccccn3)nc12 | 3 | 14
COc1ccc(NC(=O)CN2C(=O)C(c3ccccc3)=NC23CCC(C)CC3)cc1OC (stereo not drawn) | -8 | 8
Cc1ccc(-c2ncc3c(=O)n(Cc4ccccc4F)c(=O)n(C)c3n2)cc1 | -2 | -9
O=C(Nc1ccc2oc(-c3ccccc3)cc(=O)c2c1)C1CCCCC1 | -4 | -4
SMILES | Pf apPOL block | mHTT-CaM PPI inh
CC(C)C(NC(=O)C1CCN(c2ccc(N3CCCCC3)nn2)CC1)c1cccs1 (stereo not drawn) | -8 | 1
CC(C)(C)N=C1Nc2ccccc2CNC12CCN(C(=O)Cc1ccccc1)C2 (stereo not drawn) | -4 | 25
O=C(Cc1ccc([N+](=O)[O-])cc1)NCCc1cccc(Cl)c1 | 1 | 15
Cc1ccc(Cl)c(OCC(O)Cn2c(C)nc3ccccc32)c1 (stereo not drawn) | -7 | 10
O=C(Nc1nc(-c2ccccn2)cs1)c1ccccc1[N+](=O)[O-] | -131 | 100*
COc1ccc2c(c1)-c1onc(C(=O)NCc3cccc(Cl)c3)c1CC2 | 2 | -34
COc1ccc(OC)c(/C=C2N=C(/C=C/c3ccc(Cl)cc3)OC/2=O)c1 | -6 | 0
Cc1oc(C2CCN(C(=O)c3cc4ccccc4[nH]3)CC2)nc1C(=O)N1CCCC1 | 1 | 83*
Cc1nc2ccc3nc(NC(=O)c4cccc(S(C)(=O)=O)c4)sc3c2s1 | 5 | -3
CC(=O)NC(c1ccc(N(C)C)cc1)c1cc(Cl)c2cccnc2c1O (stereo not drawn) | -5 | 96*
c1ccc(C2(c3ccccc3)CC2(c2ccccc2)c2ccccc2)cc1 | -6 | ·
CC(=O)N(Cc1cc(-c2cc(C)ccc2C)on1)C(C)C | -6 | 1
CCSc1nc2ccccc2c(=O)n1Cc1ccccc1 | -2 | -73
COC1=CC(=Cc2c(N)n3nc(-c4ccccc4C)sc3nc2=O)C=CC1=O | -1 | 57*
O=C(CSC1CCCC1)NCCOc1ccc(-c2ccccn2)nn1 | -9 | 100*
Cc1ccc(NC(=O)c2c(C)sc3c(=O)n(C4CCCCC4)cnc23)c(C)c1 | 2 | -1
Cc1ccc(NC(=O)N2CCCC(C)(C(=O)NCc3ccccc3C)C2)cc1Cl (stereo not drawn) | 4 | -3
O=[N+]([O-])C(=C1SCCS1)C(=C(Cl)Cl)N1CCCCC1 | 3 | 70*
COC(=O)c1cnc2nc(C)ccc2c1Nc1ccc(Cl)cc1C | 1 | 85*
O=C(CS(=O)(=O)Cc1ccccc1)Nc1nc(-c2ccccn2)cs1 | -74 | 87*
CC(C)c1cc(C(=O)NC2CCCCCC2)nc2ccnn12 | 4 | -143
CCc1nc(C2CCCN(C(=O)Cc3c[nH]c4ccccc34)C2)n[nH]1 (stereo not drawn) | 12 | 61*
CCc1nnc(NC(=O)CSc2ncccn2)s1 | 0 | -5
O=C(Nc1cccs1)N1CCCC(c2nnc(-c3ccc4c(c3)OCO4)o2)C1 (stereo not drawn) | 15 | 26
Cc1cccc(C2NC(=O)c3c(sc(C)c3C)N2)c1O (stereo not drawn) | 0 | 33
SMILES | Pf apPOL block | mHTT-CaM PPI inh
COc1ccc(-c2[nH]nc3c2C(c2ccc(C(F)(F)F)cc2)C(C#N)=C(N)O3)cc1OC (stereo not drawn) | 1 | 100*
CCC(=O)N1CCc2sc(C(=O)N3CCN(c4cc(C)ccc4C)CC3)cc2C1 | 2 | 66*
O=[N+]([O-])c1cccc(-c2nc(S(=O)(=O)c3ccccc3)c(N3CCOCC3)o2)c1 | 3 | 18
Cc1ccc(NC(=O)Cn2ccc3c(=O)[nH]ccc32)c(C)c1 | 21 | -4
Cc1cccc(-c2noc(C3CCCN3C(=O)c3ccccn3)n2)c1 (stereo not drawn) | -5 | -1
Cc1ccc(-c2[nH]c3ccccc3c2C)cc1[N+](=O)[O-] | 0 | 64*
Cc1ccc(NCCC(=O)c2cccc([N+](=O)[O-])c2)cc1 | -5 | 27
Cc1ccc(C)c(C(=O)N2CCC(c3nc(C(=O)N4CCOCC4)c(C)o3)CC2)c1 | -3 | -5
O=C(Nc1nnc(SCc2c(F)cccc2Cl)s1)c1cc(-c2ccco2)on1 | 61* | 18
CN(C)c1nc(-c2ccc(F)cc2)ncc1C(=O)NCC1CCCO1 (stereo not drawn) | -6 | 6
COc1cc(C2Oc3ccc(Cl)cc3C3CC(c4ccco4)=NN32)cc(OC)c1OC (stereo not drawn) | -20 | 63*
O=C1C(=O)N(Cc2c(F)cccc2Cl)c2ccc(Br)cc21 | 0 | 66*
O=C1CC(c2cccc([N+](=O)[O-])c2)CC2=C1C(c1ccc(Cl)cc1)Nc1ccccc1N2 (stereo not drawn) | 12 | 58*
Cc1cc(C)c2nc(Cl)cc(C)c2c1 | · | -7

Source: PubChem
